Results on 19 compounds are retold here after PubChem BioAssay (NCI).

A short description of assay [1]: NCI Yeast Anticancer Drug Screen. Data for the rad50 strain (AID 155).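 Also: 0% = growth of vehicle-only cultures of the same strain.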 As to conditions: S. cerevisiae rad50 strain growth inhibition; at 50.0 µM; hits give high values. In short, it runs like this:
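Growth of the mutant yeast was measured after compound exposure and referenced to vehicle-treated cultures.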

Assay [2] is described as follows: NCI Yeast Anticancer Drug Screen. Data for the mec2-1 strain (AID 157). As to conditions: S. cerevisiae mec2-1 strain, at 50.0 µM, hits give high values. In short, it runs like this: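 Cells of the genetically defined mec2-1 yeast strain are incubated with test compound. Inhibition of growth is calculated against vehicle-treated controls.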
Assay [3] can be described thus: NCI Yeast Anticancer Drug Screen. Data for the sgs1 mgt1 strain (AID 161).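 Also: 0% = growth of cultures given vehicle only.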 Conditions: S. cerevisiae sgs1 mgt1 strain, at 50.0 µM, hits give high values. The method, boiled down: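 Inhibition of yeast growth, normalised to vehicle-treated controls, is reported for a strain bearing genetic alterations in DNA damage repair.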
Assay [4] is described as follows: NCI Yeast Anticancer Drug Screen. Data for the cln2 rad14 strain (AID 165).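 Also: 0% = growth equal to vehicle treated cultures.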 As to conditions: S. cerevisiae cln2 rad14 strain, at 50.0 µM, hits give high values. The method, boiled down: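 The screen exposed genetically defined yeast (cln2 rad14) to test compounds and scored growth inhibition relative to vehicle-treated controls.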
Assay [5] in a line: NCI Yeast Anticancer Drug Screen. Data for the bub3 strain (AID 167). As to conditions: S. cerevisiae bub3 mutant strain, at 50.0 µM, hits give high values. The method, boiled down:
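Whole-cell yeast assay. The mutant strain was incubated with compounds, and growth inhibition was determined by comparison with vehicle-treated cells.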

Assay [6] is described as follows: NCI Yeast Anticancer Drug Screen. Data for the mlh1 rad18 strain (AID 175). As to conditions: S. cerevisiae mlh1 rad18 strain growth inhibition; at 50.0 µM; hits give high values. The method, boiled down:
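Compound-treated yeast growth, normalised to vehicle controls. Strain bears defined DNA repair mutations.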

This is part of a sample that, as a whole, favours compounds with a hit. Of some 79,000 tested, about 15% had one in any assay. Values without a mark were called inactive. The source made the active and inactive calls. Rule as the data show it: active = growth inhibition above about 70%; inactive = the rest.

With `CCOC(=O)CC1(O)Oc2cc3c(cc2C(c2cc(OC)c(OC)c(OC)c2)C1C(=O)OCC)OCO3` (centres undefined), the growth inhibition was -0.75% in assay [1]; -5.9% in assay [2]; -21.6% in assay [3]; -0.55% in assay [4]; -1.45% in assay [5]; 10.2% in assay [6].
`CN(C)CCSC(=Nc1ccccc1)N1CCCCC1`: the growth inhibition in assay [1] is -32.8%; in assay [2], 1.7%; in assay [3] it was -9.5%; in assay [4] it was 30.9%; in assay [5], 8.15%; in assay [6], -9.6%.
For the compound `O=C1NC(N2CCCC(CO)C2)=N/C1=C\c1ccc(O)cc1` (centres undefined), the growth inhibition in assay [1] was 13.1%; in assay [2], 2.05%; in assay [3], -15.3%; in assay [4], 33.4%; in assay [5], -9.6%; in assay [6] it was -31.6%.
As to `O=C(c1ccc(F)cc1)c1c[nH]c(=O)[nH]c1=O`, the growth inhibition in assay [1] was -0.45%; in assay [2] it was -18.1%; in assay [3], -7.85%; in assay [4], -6.85%; in assay [5], 2.6%; in assay [6] it was -33.2%.
`Nc1nc(Cl)nc(Cl)n1`: the growth inhibition was -53.7% in assay [1]; -59.5% in assay [2]; -33% in assay [3]; 3.75% in assay [4]; -52.4% in assay [5]; -12.2% in assay [6].
In the case of `O=S(=O)(c1ccc(OCCOc2ccc(S(=O)(=O)N3CCOCC3)cc2)cc1)N1CCOCC1`, the growth inhibition is 0.55% in assay [1]; 7.75% in assay [2]; 12.6% in assay [3]; -15.4% in assay [4]; 2.95% in assay [5]; -14% in assay [6].
As for `NNC(=O)c1ccc(Cl)c(Cl)c1`, the growth inhibition in assay [1] was -1.1%; in assay [2], -13.3%; in assay [3], -0.9%; in assay [4], 2.85%; in assay [5], -16.3%; in assay [6], -23.8%.
As for `S=C(NCN1CCNCC1)C(=S)NCN1CCNCC1`, the growth inhibition in assay [1] is -14.2%; in assay [2], -9.55%; in assay [3], -6.1%; in assay [4], -12.1%; in assay [5], -4.05%; in assay [6], -9.6%.
Take `Nc1nc(-c2ccc3c(ccc4ccccc43)c2)cs1`: the growth inhibition was 7.6% in assay [1]; 15.5% in assay [2]; 18.2% in assay [3]; -46.3% in assay [4]; 47.7% in assay [5]; 28.2% in assay [6].
On to `COc1ccccc1OC(=O)Nc1ccc(S(=O)(=O)N(C)C)cc1`, for which the growth inhibition was 28.2% in assay [1]; 8.5% in assay [2]; 0% in assay [3]; 4.1% in assay [4]; 8.65% in assay [5]; 6.65% in assay [6].
Turning to `Cc1cc2nc3c(=O)[nH]c(=O)nc-3n(CCOC(=O)CCC(=O)O)c2cc1C`, the growth inhibition in assay [1] was -8.35%; in assay [2], 9.45%; in assay [3] it was 10.5%; in assay [4], 0.2%; in assay [5], 3.1%; in assay [6], 3.95%.
As for `OC(CN(C1CCCCC1)C1CCCCC1)c1ccnc2c(Cl)cc(Cl)cc12` (centres undefined), the growth inhibition in assay [1] was -21.8%; in assay [2] it was -1%; in assay [3] it was 7.3%; in assay [4], 0.6%; in assay [5] it was -6.3%; in assay [6] it was 18.4%.
`O=C(O)c1ccc(C(=O)Nc2cccc3ccccc23)c(C(=O)O)c1`: the growth inhibition in assay [1] is -6.9%; in assay [2], 8.4%; in assay [3], -11.9%; in assay [4], 6.35%; in assay [5], 3.55%; in assay [6] it was -10.2%.
On to `CC1(C)N=C(N)N=C(N)N1c1ccc(CCCCc2ccccc2)cc1`, for which the growth inhibition in assay [1] is 99.6% (active); in assay [2] it was 99.7% (active); in assay [3], 99.8% (active); in assay [4], 99.3% (active); in assay [5] it was 50%; in assay [6], 46.1%.
Take `CCOC(=O)Cc1csc2[n+]1C(=O)/C(=C/c1cccc(OC)c1O)S2`: the growth inhibition in assay [1] is 45.1%; in assay [2] it was 9.8%; in assay [3], 53.4%; in assay [4], -10.2%; in assay [5] it was 13.3%; in assay [6] it was 38.2%.
In the case of `O=C(NC1C(=O)NNC1c1cccc([N+](=O)[O-])c1)c1ccccc1` (centres undefined), the growth inhibition was -37.5% in assay [1]; -26.1% in assay [2]; 2.85% in assay [3]; -10.6% in assay [4]; 11.9% in assay [5]; 0.55% in assay [6].
On to `O=C(/C=C/c1ccc(O)c(O)c1)OC1CC(O)(C(=O)O)CC(O)C1O` (centres undefined), for which the growth inhibition in assay [1] is 4.75%; in assay [2] it was 5.9%; in assay [3] it was 7.85%; in assay [4] it was 11.4%; in assay [5], -2.75%; in assay [6], 17.7%.
In the case of `Cc1cccc(C)c1NC(=O)C(=O)C(C#N)c1c(Cl)cccc1Cl` (centres undefined), the growth inhibition in assay [1] was -38%; in assay [2], 5.2%; in assay [3], 16.4%; in assay [4] it was -25.2%; in assay [5], -4.85%; in assay [6] it was 10.7%.
For `COc1cc2c(cc1OC)[C@H]1C(COC(=O)c3ccccc3)CSC(=Nc3ccccc3)N1CC2` (some centres undefined), the growth inhibition in assay [1] was 21.9%; in assay [2] it was 17.6%; in assay [3] it was 36%; in assay [4], 49.8%; in assay [5], 36.9%; in assay [6], 22.3%.
